Assay outcomes deposited in PubChem by National Center for Advancing Translational Sciences (NCATS).
BLM helicase inh = qHTS Assay for Inhibitors of Bloom's syndrome helicase (BLM). AID 2528, 2010. hit rate 0.2% among 350,000. recombinant BLM DNA unwinding, fluorescence dequenching. Potency, µM (highest dose often 56.1 µM), for the others: top-dose activity change, negative = inhibition, actives largely listed as inhibitors. RecQ-like DNA helicase BLM (Homo sapiens), P54132;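 also: plate controls were vehicle for no effect and no enzyme for full effect; nearly all actives have a fitted effect of over 35% in size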
APE1 inh-1 = qHTS Assay for Inhibitors of the Human Apurinic/apyrimidinic Endonuclease 1 (APE1) | DNA repair nuclease/redox regulator APEX1 (Homo sapiens), P27695 | recombinant APE1, TAMRA/BHQ-2 abasic DNA cleavage fluorescence | Potency, µM (titrated, usually from 65.8 µM), without a hit: at the highest dose activity change, negative = inhibition, hits mostly inhibitors | hit rate 0.35% among 350,000 | AID 2517, 2012;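 also: plate controls were vehicle for no effect and reference inhibitor for full effect; nearly all actives have a fitted effect of over 55% in size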
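APE1 at 0.75 nM preincubated 15 min at room temperature with compound. Reaction then started with 50 nM double-stranded THF-abasic substrate labelled with TAMRA/BHQ-2, and 525/598 nm fluorescence read kinetically. Activity taken as third-minus-first read difference, normalized to DMSO and NSC13755 controls.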
KDM4E inh = qHTS Assay for Inhibitors of Human Jumonji Domain Containing 2E (JMJD2E) | Lysine-specific demethylase 4E (Homo sapiens), B2RXH2 | JMJD2E catalytic domain, FDH-coupled NADH fluorescence (FDH is formaldehyde dehydrogenase) | Potency, µM (top dose mostly 57.1 µM), inactives show top-dose activity change, negative = inhibition, actives largely listed as inhibitors | hit rate 1.6% among 230,000 | AID 2147, 2009; active = well fitted inhibition curve with a large enough effect, not every such curve was filed as active; inconclusive = small, poorly fitted or top-dose-only effect, or another doubt; inactive = no such curve, though single readings can be large or run the other way;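 also: 0% = wells with enzyme and -100% = buffer wells without enzyme; nearly all actives have a fitted effect of over 50% in size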
RECQ1 inh-1 = qHTS Assay for Inhibitors of RecQ-Like Dna Helicase 1 (RECQ1); ATP-dependent DNA helicase Q1 (Homo sapiens), P46063; hit rate 0.54% among 240,000; RECQ1 DNA unwinding, red fluorescence kinetic read; Potency, µM (doses to about 57.3 µM), inactives show at the highest dose activity, negative = inhibition, hits mostly inhibitors;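 also: plate controls were vehicle for no effect and no enzyme for full effect; nearly all actives have a fitted effect of over 30% in size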
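50 nM RECQ1T1 preincubated 15 min with compound in Tris pH 8.0 buffer with MgCl2, DTT, Tween-20 and 2.5 ug/ml poly(dI-dC); started with 200 nM TAMRA/BHQ-2 forked duplex and 2 mM ATP. Unwinding read as fluorescence (525/598 nm), two reads 2 h apart.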
L3MBTL1 inh-1 = qHTS Assay for the Inhibitors of L3MBTL1 | Lethal(3)malignant brain tumor-like protein 1 (Homo sapiens), Q9Y468 | AlphaScreen L3MBTL1–H3K9me1 peptide binding | Potency, µM (highest dose often 57.1 µM), inactives show at the top dose activity, negative = inhibition, usual class: inhibitors | hit rate 0.66% among 230,000; also: % is scaled to controls: 0 for no effect and ±100 for the full control effect; nearly all actives have a fitted effect of over 60% in size
Target sequence (Q9Y468 whole entry, looked up): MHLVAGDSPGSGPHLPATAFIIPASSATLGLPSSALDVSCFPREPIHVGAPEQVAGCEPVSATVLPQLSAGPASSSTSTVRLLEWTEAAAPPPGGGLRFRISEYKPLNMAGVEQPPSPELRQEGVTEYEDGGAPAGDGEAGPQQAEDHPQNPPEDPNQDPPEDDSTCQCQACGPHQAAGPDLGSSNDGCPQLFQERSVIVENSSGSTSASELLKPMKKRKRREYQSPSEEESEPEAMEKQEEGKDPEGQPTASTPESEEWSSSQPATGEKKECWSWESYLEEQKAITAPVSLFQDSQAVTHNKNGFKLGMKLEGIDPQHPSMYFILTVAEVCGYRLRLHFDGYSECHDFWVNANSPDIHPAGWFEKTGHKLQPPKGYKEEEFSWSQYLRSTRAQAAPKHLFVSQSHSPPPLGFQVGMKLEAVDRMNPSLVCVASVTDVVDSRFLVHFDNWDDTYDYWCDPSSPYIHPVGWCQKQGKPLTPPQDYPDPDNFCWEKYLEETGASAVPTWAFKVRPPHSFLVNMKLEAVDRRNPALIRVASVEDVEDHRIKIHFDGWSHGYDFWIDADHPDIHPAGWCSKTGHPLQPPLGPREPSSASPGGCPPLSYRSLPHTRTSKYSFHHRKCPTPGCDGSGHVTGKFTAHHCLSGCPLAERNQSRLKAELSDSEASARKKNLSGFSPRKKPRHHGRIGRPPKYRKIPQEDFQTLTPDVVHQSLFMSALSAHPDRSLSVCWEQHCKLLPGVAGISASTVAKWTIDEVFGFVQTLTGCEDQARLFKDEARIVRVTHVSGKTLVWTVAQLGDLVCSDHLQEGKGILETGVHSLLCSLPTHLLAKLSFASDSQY
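L3MBTL1 (50 nM) pre-complexed 30 min with biotinylated H3(1-15)K9me1 peptide (75 nM), then compounds added for 30 min at room temperature; AlphaScreen streptavidin donor/nickel chelate acceptor beads (10 ug/mL final) read after 30 min dark incubation.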
APE1 dye cs = Counterscreen for APE1 Inhibitors: Fluorescent Dye Displacement Assay; hit rate 7% among 480; Potency, µM (series often up to 28.5 µM), for the others: at the highest dose activity change, negative = inhibition, hits mostly inhibitors; DNA fluorescent dye displacement counterscreen, fluorescence; shares compounds with APE1 inh-1;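 also: loss of thiazole orange fluorescence as the dye is displaced from duplex DNA; 0% = ThO with dsDNA and no compound and -100% = ThO without dsDNA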
Endo IV inh = Counterscreen for APE1 Inhibitors: qHTS Assay for Inhibitors of Endonuclease IV; Potency, µM (series often up to 27.1 µM), for the others: at the top dose activity change, negative = inhibition, usual class: inhibitors; shares compounds with APE1 inh-1; E. coli Endo IV, fluorogenic AP-site DNA cleavage; hit rate 4% among 560; AID 2565, 2010;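 also: plate controls were uninhibited enzyme wells for no effect and no enzyme buffer wells for full effect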
APE1 inh-2 = Confirmation qHTS Assay for Inhibitors of the Human Apurinic/apyrimidinic Endonuclease 1 (APE1); hit rate 44% among 750; purified APE1, fluorogenic abasic-site DNA cleavage; Potency, µM (top dose mostly 57.1 µM), without a hit: at the top dose activity change, negative = inhibition, most hits filed as inhibitors; shares compounds with APE1 inh-1; also: % is scaled to controls: 0 for no effect and ±100 for the full control effect; nearly all actives have a fitted effect of over 30% in size
APE1 FP = qHTS FP-Based Assay for Inhibitors of the Human Apurinic/apyrimidinic Endonuclease 1 (APE1); hit rate 7% among 480; AID 2573, 2010; APE1 binding to TAMRA-labelled double-stranded DNA, fluorescence polarization displacement; shares compounds with APE1 inh-1; Potency, µM (series often up to 28.5 µM), for the others: at the highest dose activity, negative = inhibition, hits mostly inhibitors; also: % is scaled to controls: 0 for no effect and ±100 for the full control effect
RECQ1 conf = Confirmation qHTS Assay for Inhibitors of RecQ-Like Dna Helicase 1 (RECQ1). shares compounds with RECQ1 inh-1. RECQ1 helicase DNA unwinding, fluorescence. Potency, µM (series often up to 229 µM), without a hit: at the highest dose activity change, negative = inhibition, most hits filed as inhibitors. hit rate 28% among 610. AID 2708, 2010; also: % is scaled to controls: 0 for no effect and ±100 for the full control effect; nearly all actives have a fitted effect of over 45% in size
ADP FP counter = Counterscreen for RECQ1 Inhibitors: ADP Fluorescence Polarization Displacement Assay; hit rate 27% among 530; shares compounds with RECQ1 inh-1; AID 2711, 2010; Potency, µM (highest dose often 228 µM), inactives show at the top dose activity change, negative = inhibition, most hits filed as inhibitors; ADP fluorescence polarization displacement counterscreen; also: % is scaled to controls: 0 for no effect and ±100 for the full control effect; nearly all actives have a fitted effect of over 45% in size
RECQ1 inh-2 = Confirmation qHTS Assay for Inhibitors of RecQ-Like Dna Helicase 1 (RECQ1) - Round 2 Cherry Picks; shares compounds with RECQ1 inh-1; recombinant RECQ1 DNA unwinding, red fluorescence; Potency, µM (top dose mostly 119 µM), for the others: top-dose activity, negative = inhibition, hits mostly inhibitors; hit rate 15% among 1,100; AID 504841, 2011; also: % is scaled to controls: 0 for no effect and ±100 for the full control effect; nearly all actives have a fitted effect of over 50% in size
L3MBTL1 inh-2 = qHTS Assay for the Inhibitors of L3MBTL1: Hit Validation. shares compounds with L3MBTL1 inh-1. L3MBTL1 methyl-lysine binding inhibition, biochemical qHTS. Potency, µM, most hits filed as inhibitors. hit rate 91% among 500. AID 540279, 2011; also: nearly all actives have a fitted effect of over 70% in size
L3MBTL1 ctr = qHTS Assay for the Inhibitors of L3MBTL1: Hit Validationin AlphaScreen Counterscreen | shares compounds with L3MBTL1 inh-1 | AlphaScreen counterscreen, signal inhibition | Potency, µM (series often up to 57.1 µM), inactives show at the top dose activity change, negative = inhibition, hits mostly inhibitors | 500 tested, under 10 active | AID 602224, 2012; also: 0% is about no effect
The depositor's hits bear a star; i = inactive; ? = inconclusive; nt = no result shown; ! = a repeat was not active; [ ] = another dose, or the depositor's remark. This is one part of a sample in which hits are shown more often than they occur. Unless noted, calls follow the shape of the dose curve; as a rule, active = well fitted curve in the direction sought with a large enough effect; inconclusive = small, poorly fitted or top-dose-only effect, or another doubt; inactive = no such curve, though single readings can be large; an effect the other way counts as inactive or inconclusive. Potency is read from the fitted curve at half-maximal effect.

SMILES	BLM helicase inh	APE1 inh-1	KDM4E inh	RECQ1 inh-1	L3MBTL1 inh-1	Endo IV inh	APE1 inh-2	L3MBTL1 inh-2	L3MBTL1 ctr	others
CCC(c1nnnn1Cc1ccco1)N(Cc1cc2cc(C)cc(C)c2[nH]c1=O)CC1CCCO1 (centres undefined)	-10%	-8%	?	?	nt	nt	nt	nt	nt	RECQ1 inh-2=-7%
CC(=O)Nc1ccc2c(COC(=O)CC3Sc4ccccc4NC3=O)cc(=O)oc2c1 (centres undefined)	-9%	?	?	?	25µM*	nt	35µM*	8.4*	11%	RECQ1 inh-2=?
Cc1ccc(C)n1-c1ccc(N2CCOCC2)nc1	-12%	-4%	?	?	-11%	nt	nt	nt	nt	RECQ1 inh-2=-8%
Nc1ccc2nc3c(=O)n(C4CCCCC4)c(=O)[nH]c3nc2c1	-10%	-6%	?	-16%	nt	nt	nt	nt	nt
C=C(C)CCOC(=O)C(CC(=O)O)NCc1ccco1 (centres undefined)	-4%	?	-19%	-5%	28µM*	nt	?	9.5*	14%
Cc1cc(C)c(C#N)c(SCC(=O)c2cccs2)n1	-12%	?	8%	i	nt	nt	-23%	nt	nt
CCN(CC)S(=O)(=O)c1ccc(S(=O)(=O)NCc2cccs2)cc1	-8%	3%	nt	nt	nt	nt	nt	nt	nt
Nc1ccc(Nc2ccccc2)c(S(=O)(=O)O)c1	0%	14µM*	?	?	16µM*	15%	?	2.7*	?	APE1 dye cs=?;APE1 FP=?;RECQ1 inh-2=?
CCSc1nnc(-c2c[nH]c3ccccc23)o1	-3%	-9%	nt	nt	nt	nt	nt	nt	nt
CC(=O)OCC1=C(C(=O)O)N2C(=O)[C@@H](NC(=O)CSc3ccncc3)[C@H]2SC1	nt	25µM*!	?	-13%	16µM*	16µM*	7.9µM*	3*	7%
CC1CCN(S(=O)(=O)c2ccc(NC(=O)N3c4ccccc4Sc4ccccc43)cc2)CC1	-5%	1%	7%	-13%	-2%	nt	nt	nt	nt	RECQ1 conf=-10%;ADP FP counter=42%
COCCOC(=O)c1[nH]c2c(c1C)C(=O)CC(c1ccco1)C2 (centres undefined)	?	18µM*	-23%	35µM*	32µM*	4%	7.9µM*	15*	-1%	APE1 dye cs=-9%;APE1 FP=-29%;RECQ1 inh-2=?
O=C(O)c1cccc(-n2cccc2/C=C2/NC(=O)N(Cc3ccccc3F)C2=O)c1	-6%	13µM*	-29%	?	32µM*	nt	?	6*	9%
Cc1ccc(S(=O)(=O)/N=C2/NC(=O)/C(=C/c3ccc(Br)o3)S2)cc1	-6%	?	-1%	?	?	nt	nt	nt	nt	RECQ1 inh-2=?
O=C(Nc1nc(-c2ccccc2)cs1)Nc1ccc(F)cc1F	-12%	-1%	3%	?	0%	nt	nt	nt	nt	RECQ1 inh-2=-11%
O=C(O)CCSc1nnc(COc2cccc3ccccc23)n1-c1cccc(Cl)c1	-1%	3%	-9%	-5%	-1%	nt	nt	nt	nt	RECQ1 conf=17%;ADP FP counter=-13%
O=C(CSc1ccsc1[N+](=O)[O-])Nc1cccc(F)c1	-21%	?	-10%	?	28µM*	18%	14µM*	7.5*	-4%	APE1 dye cs=?;APE1 FP=-20%
COc1cc(/C=C/[N+](=O)[O-])ccc1OCc1cccc(C(=O)O)c1	?	6.3µM*	?	20µM*	28µM*	4%	?	?	2%	APE1 dye cs=20%;APE1 FP=29%;RECQ1 conf=18%[114 µM];ADP FP counter=?
Cc1ccc(NC(=O)CN2C(=O)N/C(=C/c3cccn3-c3ccc(C(=O)O)cc3)C2=O)cc1	?	1.1µM*	?	7.9µM*	2.2µM*	nt	1.3µM*	0.47*	?	RECQ1 conf=20µM*
O=C(NNS(=O)(=O)c1ccccc1)Nc1ccc(F)cc1	-1%	-4%	nt	nt	nt	nt	nt	nt	nt
Cc1c(C(=O)OCc2ccccc2)[nH]c2c1C(=O)CC(c1ccco1)C2 (centres undefined)	-24%	25µM*	-13%	32µM*	25µM*	3%	14µM*	15*	10%	APE1 dye cs=6%;APE1 FP=-40%;RECQ1 inh-2=?
